Experimental findings from the OligoGym collection are described below.
Further: reference of the scale not given here.

In one assay the target is FBXL3. The assay is described as follows: pooled miR-30 sensor sort-seq; sequence = guide strand. Conditions: shRNA.
For the sequence TACTGGAGTATCATCTATCTTA, the sensor-assay potency score (higher = more potent) was -0.0234.

For TATGGAAGTGTGTCTGTCCAGG, the sensor-assay potency score (higher = more potent) is -0.66.

TTCCTTGCTGCTGTCCACCTTG registered a sensor-assay potency score (higher = more potent) of -0.442.

As to TATCACAAGCTGCTTCAGCTGA, the sensor-assay potency score (higher = more potent) was -0.251.

Sequence TTTAATAATCTGTTTGATCAGC registered a sensor-assay potency score (higher = more potent) of -0.685.

Sequence TTGCACACACTACTAGTTCAAC yielded a sensor-assay potency score (higher = more potent) of -1.05.

Sequence TTAATTATAATACATTTGCTTG gave a sensor-assay potency score (higher = more potent) of -1.08.

The sequence TAACTCTTCATCAAGTGGCCGT returned a sensor-assay potency score (higher = more potent) of -0.249.

TACATCACTAAGTTCACTTTGG had a sensor-assay potency score (higher = more potent) of 0.0732.

In turn, TACTCTTCTGAATAGTATGGAA showed a sensor-assay potency score (higher = more potent) of -0.502.

In the next assay the target is FBXO25. Described as above. Particulars: shRNA.
For TCTTAATCCAACTCCATCCAGG, the sensor-assay potency score (higher = more potent) is -0.487.

For ATATCTTGAATTGCACTTGAGA, the sensor-assay potency score (higher = more potent) was -0.85.

TGTGTCTCCGTACTGCTCCTTC showed a sensor-assay potency score (higher = more potent) of -0.185.

On to TCTGTCTTAATCCAACTCCATC, for which the sensor-assay potency score (higher = more potent) was -1.72.

Regarding TTCACTAAGCATATACAACGTG, the sensor-assay potency score (higher = more potent) was -0.104.

As for TAATCCAACTCCATCCAGGAGA, the sensor-assay potency score (higher = more potent) was -0.761.

Sequence TATTGAATATTTCTCCATCTTC yielded a sensor-assay potency score (higher = more potent) of -0.493.

Consider TAGGTCTTGCAGAAGATCTTTG, for which the sensor-assay potency score (higher = more potent) was -0.731.

TTGACCACATAATTGAACCTTC came in with a sensor-assay potency score (higher = more potent) of 0.213.

Turning to TTTTTTTCGATGCATATTCATG, the sensor-assay potency score (higher = more potent) is -0.983.

Regarding TCACTAAGCATATACAACGTGG, the sensor-assay potency score (higher = more potent) is -0.518.

Regarding TTCACTTGCTTAGTCATCTGAA, the sensor-assay potency score (higher = more potent) was found to be 0.836.

The target in a further assay is FBXO27. The description is as above. Particulars: shRNA.
Take TGATATATTATTCTTACTGTTT: the sensor-assay potency score (higher = more potent) was -0.893.

The sequence TTTTCCTCCACCACCCAGCCGT gave a sensor-assay potency score (higher = more potent) of -0.662.

The sequence TTTAACGTAGACTTTCAGCTGC gave a sensor-assay potency score (higher = more potent) of 0.647.

Turning to AATTTATCTAGAACAGTCTGGT, the sensor-assay potency score (higher = more potent) was 0.248.

In turn, TTGATGTTGGAGAACACGTGGG yielded a sensor-assay potency score (higher = more potent) of -0.501.

The sequence TTTTTTTTTAACGTAGACTTTC yielded a sensor-assay potency score (higher = more potent) of -0.903.

As for TTATCTAGAACAGTCTGGTTGG, the sensor-assay potency score (higher = more potent) came out at 0.434.

With TTTATCTAGAACAGTCTGGTTG, the sensor-assay potency score (higher = more potent) stood at 0.00929.

TGTTGCACCATCCACTTTCGGA yielded a sensor-assay potency score (higher = more potent) of -0.815.

Take TTACAGGTCCTTGAGGATCAGG: the sensor-assay potency score (higher = more potent) was -1.43.

In turn, TTTTTTAACGTAGACTTTCAGC returned a sensor-assay potency score (higher = more potent) of -0.574.

In turn, TCTGGTAGTTTCTAGAACCTGA yielded a sensor-assay potency score (higher = more potent) of 0.603.

For the next assay, the target named is FBXO43. The description is as above. Conditions: shRNA.
On to TTTATCTTGAACAACAATTTCA, for which the sensor-assay potency score (higher = more potent) was -0.614.

TTCATGTCCACTATTTTCCTGT: the sensor-assay potency score (higher = more potent) was 0.372.

Sequence TAATTCTGTTAAGATGTCCAGT came in with a sensor-assay potency score (higher = more potent) of -0.342.

As to TTATCTATATTATCAAAGCTAC, the sensor-assay potency score (higher = more potent) is -0.969.

In turn, AACCTTAACATATTCTTCCTGT registered a sensor-assay potency score (higher = more potent) of 0.212.

The sequence TTATCTTGAACAACAATTTCAC yielded a sensor-assay potency score (higher = more potent) of 0.0349.
